# Compound activity: PubChem, several laboratories
# MITF TRPM1 inh: MITF TRPM1 promoter inhibition in SK-MEL-5 cells | SK-MEL-5 TRPM1 promoter luciferase, 24 h | inhibition, % at 12.5 µM | actives 0.83% (n = 330,000);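 active = mean inhibition across replicates of 60% or more, whatever share of single replicates reaches that level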
# Shn3 3UTR inh: inhibitors of Schnurri-3 3'UTR reporter in osteoblasts | Clone20 osteoblast Shn3 3'UTR firefly luciferase, 24 h | actives 0.52% (n = 360,000) | inhibition, % at 12.5 µM;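 active = mean inhibition of at least 75% with every replicate also reaching 75%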;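 also: 0% = median of neutral control wells and 100% = pilot-screen positive control compound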
# KKLEB tox: counter-screen for CF NF-kB inhibitors: cytotoxicity. KKLEB CF airway cells viability, ATPlite luminescence, overnight; hits give low values; cells stimulated with P. aeruginosa culture filtrate. activity change (cytotoxicity), % at 5 µM. actives 0.36% (n = 360,000);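 active = corrected activity change at or below -50% at 5 µM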
# HIF-2a block: HIF-2a inhibition; 786-0 RCC cells HIF-2a reporter, luciferase luminescence, overnight; inhibition, % at 18.8 µM; actives 0.72% (n = 360,000); AID 624352;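 active = inhibition of the luminescence signal of 40% or more relative to plate controls, in a single-dose primary screen at 18.75 µM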
# Peg3 promoter: inhibitors of Peg3 promoter. actives 1.7% (n = 360,000). inhibition, % at 20 µM. HeLa PEG-Prom luciferase reporter, luminescence, overnight;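 active = inhibition of at least 50% at 20 µM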
# CF NFkB inh: blocks PAF-induced NF-kB reporter in cystic fibrosis cells; inhibition, % at 5 µM; KKLEB NF-kB-GFP reporter, GFP fluorescence overnight; actives 0.86% (n = 360,000);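 active = at least 50% inhibition at 5 µM, scaled per plate between neutral and stimulator controls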;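 also: PAF is a Pseudomonas aeruginosa culture filtrate used as stimulus; plate controls were PAF-stimulated DMSO wells for no effect and unstimulated DMSO wells for full effect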
# CF NFkB conf: confirmation of cystic fibrosis induced NF-kB inhibitors; shares compounds with CF NFkB inh; KKLEB CF airway cells, PAF-induced NF-kB-GFP fluorescence, overnight; inhibition, % at 5 µM; actives 64% (n = 1,300); AID 602472; in the data active = inhibition above about 40%;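 also: stimulus PAF is a Pseudomonas aeruginosa filtrate and not platelet activating factor; plate controls were DMSO wells with stimulus for no effect and unstimulated DMSO wells for full effect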
# Starred values were filed as active, the others as inactive; · = not tested or not shown. Only some compounds are listed: those with a hit (about 2.8% of all), similar ones and a draw of the others.
SMILES,MITF TRPM1 inh,Shn3 3UTR inh,KKLEB tox,HIF-2a block,Peg3 promoter,CF NFkB inh,CF NFkB conf
COc1ccc([C@H]2CC(=O)C=C(c3ccc(OC)c(OC)c3)C2)cc1,-41,14,-17,-62,-50,57*,36
O=C(c1ccc([N+](=O)[O-])s1)N1CCc2ccccc21,30,-16,10,-39,-95,-8,·
COc1ccc(CN2C(=O)C(CC(=O)NCc3cccs3)CC(C(=O)N(C)C)=C2C)cc1 (stereo not drawn),·,-4,5,6,-5,10,·
CC(=O)Oc1ccccc1N(C(C)=O)S(=O)(=O)c1ccc2ccccc2c1,3,-19,20,-16,-17,2,·
CCCNC(=O)c1cn(CC)c2cc(N3CCN(C(=O)c4ccco4)CC3)c(F)cc2c1=O,0,-1,26,10,19,-21,·
COc1cc([C@@H]2Oc3cc(C4Oc5cc(O)cc(O)c5C(=O)[C@H]4O)ccc3O[C@H]2CO)ccc1O (stereo partly drawn),13,-6,13,3,-12,51*,9
O=C(N/N=C/c1ccccc1Cl)c1[nH]c2ccc(Br)cc2c1-c1ccccc1,53,10,-14,13,14,63*,76*
C[C@@H]1CN([C@H](C)CO)C(=O)c2cc(Br)cnc2O[C@H]1CN(C)Cc1ccccc1,·,9,-7,-1,-5,2,·
CC(C)Cc1nc(Cl)c(C#N)c2c1CCCC2,0,-5,2,17,18,36,·
NC(=O)Cn1c(=O)n(CCC(=O)NCCSCc2ccccc2)c(=O)c2ccccc21,-5,6,-9,11,9,0,·
CC(=O)OCCN1c2ccccc2Sc2cnccc21,·,-8,-3,24,26,65*,67*
O=c1cc(C(F)(F)F)[nH]c2c(C(F)(F)F)cccc12,5,-12,-2,-3,24,57*,1
Cc1noc(C)c1COC(=O)c1cc2c(C)nn(-c3ccc(F)cc3)c2s1,8,3,-31,21,14,51*,8
CCOC(=O)c1sc(NC(=O)c2cccc(S(=O)(=O)N3CCc4ccccc43)c2)c(C#N)c1C,22,31,-32,-16,40,61*,66*
CSCCC(NC(=O)COc1ccccc1)C(=O)OC(C)C(=O)Nc1ccccc1C (stereo not drawn),0,10,-29,15,-7,16,·
O=C(CSc1nc(=O)[nH]c2c1CCCC2)Nc1cc(C(F)(F)F)cc(C(F)(F)F)c1,2,59,-5,2,26,8,·
CC(C)(C)C1CCC(=O)N(CCOc2ccccc2)CC1 (stereo not drawn),-65,-1,9,-168,-151,24,·
Cn1nccc1C(=O)Oc1ccc(/C=N/NC(=O)c2ccccc2O)cc1,-1,0,-8,-70,-18,0,·
CC/C=C(\NC(C)=O)c1ccccc1,-11,8,-10,8,5,16,·
CCOC(=O)c1ccc(NC(=O)Cn2nc(C)c3ccccc3c2=O)cc1,16,2,19,9,-9,-4,·
O=C(O)/C=C/c1ccc([N+](=O)[O-])o1,6,-15,12,7,6,7,·
CS(=O)(=O)Nc1ccc(-c2cnc3cccnn23)cc1,·,1,-1,-29,-5,60*,71*
Nc1nccc(-c2cc(-c3ccc(Cl)cc3Cl)no2)n1,-23,-35,-22,-231,-112,51*,27
O=C(Oc1cc2oc(=O)cc(-c3ccccc3)c2cc1Cl)C1CCCCC1,-31,-5,-17,-4,2,64*,87*
O=C(Cc1n[nH]c(=O)[nH]c1=O)N/N=C/c1c(O)ccc2ccccc12,-13,-23,3,18,18,-5,·
SMILES,MITF TRPM1 inh,Shn3 3UTR inh,KKLEB tox,HIF-2a block,Peg3 promoter,CF NFkB inh,CF NFkB conf
O=C(Nc1ccc(N2CCN(C(=O)c3ccccc3)CC2)cc1)c1ccc(Br)o1,-5,37,6,-40,-45,-2,·
CC(O)CNc1nc2c(c(=O)n(C)c(=O)n2C)n1Cc1cccc(C(F)(F)F)c1 (stereo not drawn),-2,12,5,12,8,-6,·
c1csc(CNc2ncnc3ccc(-c4ccc5c(c4)OCO5)cc23)c1,7,18,-24,29,30,27,·
Cc1ccc(CCC(=O)Nc2ncc(Cc3cccc(Cl)c3Cl)s2)o1,27,17,-32,31,31,52*,78*
Cc1cccn2c(CNCC3(c4ccccc4)CCCC3)c(C(=O)N3CCOCC3)nc12,-1,39,-28,13,47,59*,6
O=C(Nc1cccc(Br)c1)c1ccc(CSc2ccccc2)cc1,-59,-20,-4,-103,-70,-9,·
Cn1c(Oc2ccc(Cl)cc2)c(C=O)c2ccccc21,24,1,-16,31,37,51*,70*
CCOc1ccccc1NC(=S)Nc1ccc2cn[nH]c2c1,-9,-23,2,-60,-53,58*,67*
CS(=O)(=O)n1nc(OC(=O)c2cccc3ccccc23)cc1N,19,4,-34,10,-32,66*,17
N#Cc1c(-c2ccco2)ccn(Cc2cccc(F)c2)c1=O,9,-8,-13,4,-1,0,·
O=C(OCC(=O)N1CCCC1=O)c1nc(Cl)c(Cl)c(Cl)c1Cl,53,-4,0,8,82*,60*,-20
CCC(Oc1ccccc1)C(=O)Nc1ncc([N+](=O)[O-])s1 (stereo not drawn),12,-54,-3,-77,-1,50*,46*
COc1ccccc1NS(=O)(=O)c1cccc(-n2c(O)c(C=Nc3ccccc3C(=O)O)c3ccccc3c2=O)c1,23,-29,15,27,34,86*,93*
COc1ccc(CNC(=O)C[C@H]2C[C@H](C(=O)N3CCCCC3)[C@@]3(CCc4ccccc4)c4[nH]c5ccc(Cl)cc5c4CCN3C2=O)cc1OC,30,24,-10,-27,28,51*,39
C=C1C(=O)[C@]23C[C@H]1CC[C@H]2[C@]1(C)[C@@H](OC(C)=O)CC[C@@](C)(C(=O)O)[C@H]1C[C@@H]3O,·,63,-19,30,93*,92*,93*
Nc1nonc1C(=O)NCCNCc1ccccc1OCc1ccccc1F,14,41,-6,10,-13,-3,·
O=C(COc1ccc(Cl)cc1)Nc1ncc([N+](=O)[O-])s1,-12,-30,-49,-240,-111,57*,75*
CCOC(=O)CSc1nc(N)c(C#N)c(-c2ccc(OCC)cc2)c1C#N,2,-10,-2,8,12,15,·
O=C(NCc1ccccc1)C1=C[C@H](c2csc3ccccc23)C[C@H](OCc2ccc(CO)cc2)O1,4,20,-48,23,34,53*,60*
